From PubChem
LGR2 inh: blocks bursicon-induced cAMP signaling via Drosophila LGR2. 0.35% of 380,000 active. inhibition, % at 9.99 µM. HEK293 LGR2, CRE-luciferase, bursicon-stimulated, 4 h. AID 720647;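 active = drop in luminescence signal, shown as inhibition above about 50% in the replicate tests, limit read from the data, passing the limit was not always enough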;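 also: agonist challenge used bursicon conditioned medium at about half maximal strength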
TROY signal inh: blocks TROY-dependent signaling in reporter cells; Q293 LMP1-TROYcd NF-kB luciferase reporter, 4 h; inhibition, % at 10 µM; 0.98% of 360,000 active;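 active = compounds whose plate-normalised and pattern-corrected inhibition of the luciferase reporter signal at the single screening dose is 50% or more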
EBV LMP1 NFkB: reduces LMP1-driven NF-kappaB luciferase signal | LMP1-induced NF-kappaB luciferase reporter cells, luminescence | 0.69% of 350,000 active | inhibition, % at 12.5 µM | AID 504558; in the data active = inhibition above about 41%;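 also: 0% = neutral control wells and 100% = reference inhibitor control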
MITF act: MITF TRPM1 promoter activation in melanoma cells. SK-MEL-5 TRPM1-promoter luciferase, 24 h; % of positive control, neutral wells = 0. activation, % at 12.5 µM. 0.75% of 300,000 active. AID 588334;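 active = mean activation of at least 80% with every replicate also reaching 80%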;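 also: 0% = neutral control wells and 100% = parthenolide positive control wells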
MITF TRPM1 inh: MITF TRPM1 promoter inhibition in SK-MEL-5 cells | SK-MEL-5 TRPM1 promoter luciferase, 24 h | inhibition, % at 12.5 µM | 0.83% of 330,000 active | AID 488899;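 active = mean inhibition across replicates of 60% or more, whatever share of single replicates reaches that level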
TWEAK Fn14 block: inhibitors of TWEAK-Fn14 interaction signaling; 2% of 360,000 active; AID 1159606; TWEAK-stimulated Fn14 reporter cells, luciferase luminescence, 8 h; inhibition, % at 10 µM; in the data active = inhibition above about 50%
* marks the source's active call; other numbers are inactive results; ? = inconclusive; nt = not tested or not shown. Most compounds without a hit are left out; they make up all but 3% or so of the library.

SMILES	LGR2 inh	TROY signal inh	EBV LMP1 NFkB	MITF act	MITF TRPM1 inh	TWEAK Fn14 block
C=C(C)CN(CC)C(=O)Cn1cnc2c(oc3ccccc32)c1=O	31	54*	-5	5	-5	-11
Clc1ccc(/C=C/c2nc3ccccc3[nH]2)c(Cl)c1	nt	48	10	-7	5	64*
CC(=O)c1cccc(NC(=O)c2cc(-c3cccs3)on2)c1	-60	-51	-10	36	-35	-18
CC(C)(C)[C@H](N)C(=O)N[C@H]1CCC2C3CC=C4C[C@@H](O)CC[C@]4(C)C3CC[C@@]21C (stereo partly specified)	65*	-6	-95	nt	76*	-221
CCOC(=O)c1sc(NC(=O)Nc2cccc(Cl)c2)cc1C	13	31	-18	60	-60	75*
COc1cccc(-c2ccc3ncnc(N(C)Cc4ccco4)c3c2)c1	-19	-23	2	-3	6	37
Nc1ncnc2c1ncn2C1O[C@H](CO)[C@@H](O)[C@@H]1O (stereo partly specified)	-4	-13	6	-6	6	-10
Cc1ccc(/C=C2/Sc3ccccc3N(CC(=O)NCC3CCCO3)C2=O)cc1 (stereo unspecified)	nt	-18	11	26	-25	22
CCCNC(=O)C[C@@H]1CC[C@H]2[C@@H](COC[C@@H](O)CN2C(=O)Nc2c(C)noc2C)O1	-7	nt	nt	nt	nt	nt
COc1ccc(S(=O)(=O)Nc2ccc3c(c2)CC(=O)N([C@H](C)CO)C[C@H](C)[C@@H](CN(C)S(=O)(=O)c2ccc(C)cc2)O3)cc1	-6	nt	nt	nt	nt	nt
O=C(Nc1nc2c(s1)CCCC2)C1COc2ccccc2O1 (stereo unspecified)	80*	71*	19	-3	6	82*
COc1cccc(/C=C/C(=O)Nc2cccc(C(C)=O)c2)c1OC	-34	-41	-11	?	-73	-6
O=C(Nc1nc(-c2ccccn2)cs1)c1ccco1	14	0	10	0	6	4
CCc1nc2c(cnn2-c2ccc(F)cc2)c(=O)n1-c1ccc(N2CCC(C)CC2)cc1	6	-1	11	-8	21	65*
Oc1ccccc1C1NN=C(c2ccccc2)S1 (stereo unspecified)	36	-21	-21	nt	-10	56*
COc1ccccc1CNc1ncc(-c2ccc(F)cc2)n1C	-9	-3	3	9	-8	20
C=COCCCNc1ncnc2sc(-c3ccccc3)cc12	3	-2	16	-7	6	87*
O=C(/C=C/c1ccccc1)CC(O)(c1ccccc1)C(F)(F)C(F)F (stereo unspecified)	?	64*	-2	-21	19	69*
O=C(Nc1ccon1)c1ccc2c(c1)OCO2	nt	-18	-10	16	-18	6
O=C(Nc1cccc(-c2ccc(N3CCOCC3)nn2)c1)c1ccc(Cl)cc1	7	-51	-28	84*	-84	-14
Cc1nc2ccc(NC(=O)N3CCCCC3)cc2nc1C	nt	50*	12	-3	-2	21
CN1C(=O)c2cc(NC(=O)c3ccno3)ccc2OC[C@H]2O[C@@H](CC(=O)NCC3CC3)CC[C@@H]21	-14	nt	nt	nt	nt	nt
O=C(O)c1cc(S(=O)(=O)Nc2ccc3c(c2)OCCO3)c(Cl)cc1Cl	18	83*	23	-11	13	91*
Cc1noc(C)c1S(=O)(=O)Nc1ccc2c(c1)C(=O)N([C@H](C)CO)C[C@H](C)[C@H](CN(C)CC1CCCCC1)OCCCC[C@H](C)O2	2	nt	nt	nt	nt	nt
C[C@@H]1CN([C@@H](C)CO)C(=O)c2cccc(NS(=O)(=O)c3ccc(Cl)cc3)c2O[C@H]1CN(C)C(=O)Nc1ccccc1	9	nt	nt	nt	nt	nt
CC=Cc1ccc2n(c1=O)C[C@@H]1[C@@H](CO)[C@H](C(=O)NCC(F)(F)F)N(CC3CC3)[C@H]21 (mixture of isomers)	-6	nt	nt	nt	nt	nt
CO[C@H]1CN(C)C(=O)c2ccc(NC(=O)c3cccc(F)c3)cc2OC[C@@H](C)N(CC2CC2)C[C@H]1C	24	nt	nt	nt	nt	nt
COc1ccc(C(C#N)c2ccc(=O)[nH]n2)cc1 (stereo unspecified)	19	-12	52*	-27	32	-6
COc1ccc(-c2ccc3oc(-c4ccsc4)cc(=O)c3c2)cc1F	-25	-69	-16	50	-41	-28
